Data on 72 compounds can be found in PubChem BioAssay AID1022 (Emory University Molecular Libraries Screening Center, 2008).

Values joined by “and” are separate entries in the source; they are usually repeats but may differ in a detail not shown here. Equal entries are not always repeated. Among all 220,000 compounds or so, about 3,300 (1.5%) were called active.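 Rule for the calls: active = compounds that cut the protein-peptide binding signal by more than 50% relative to plate controls in a single-dose test; inactive = the rest.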 Many of the other results were omitted from the sample, so actives are more common in it than they were. Where a structure was tested more than once in an assay, its records may differ in their call.

For this test, the target named is Induced myeloid leukemia cell differentiation protein Mcl-1 (Homo sapiens) (UniProt Q07820). Description: disruptors of Mcl-1 and Noxa BH3 peptide – biochemical, TR-FRET, 1536-well, primary screen (AID 1022).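 Note: His-tagged Mcl-1 with rhodamine Noxa BH3 peptide and terbium anti-His antibody; 0% = Mcl-1 plus Noxa peptide wells and 100% = peptide-only wells.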 The note with it: TR-FRET Mcl-1/Noxa peptide binding, 2 h; at 21.7 µM; stronger effect = higher value.
Chain of Induced myeloid leukemia cell differentiation protein Mcl-1 (Homo sapiens) (Q07820 whole entry, looked up): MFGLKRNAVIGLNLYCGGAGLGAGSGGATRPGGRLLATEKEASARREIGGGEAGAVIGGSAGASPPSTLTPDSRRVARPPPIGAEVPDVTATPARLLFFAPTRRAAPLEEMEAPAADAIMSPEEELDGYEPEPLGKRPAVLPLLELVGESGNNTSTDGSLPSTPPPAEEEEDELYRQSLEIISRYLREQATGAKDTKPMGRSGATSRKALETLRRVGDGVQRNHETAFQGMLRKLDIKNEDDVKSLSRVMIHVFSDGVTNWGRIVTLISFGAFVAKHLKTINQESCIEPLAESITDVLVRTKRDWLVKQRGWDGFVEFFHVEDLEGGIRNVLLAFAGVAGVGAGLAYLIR
As to `COc1ccc2c(c1)C(=C(C#N)C#N)C(=O)N2CCc1ccccc1`, the inhibition was -4.33% (inactive).
As for `Cc1ccc(C(=O)Cn2cc([N+](=O)[O-])nc2C)cc1`, the inhibition is -26.9% (inactive).
The result for `OCC1(Cc2ccccc2C(F)(F)F)CCN(Cc2ccncc2)CC1` reads 13.3% (inactive).
As for `CC(=O)Nc1cccc([N+](=O)[O-])c1`, the figure is -1.66% (inactive); as for `Cc1nn(Cc2ccc(Cl)cc2)c(Cl)c1/C=N/NC(=O)c1cccnc1`, 27.5% (inactive); as for `O=C1CC(Sc2ncn[nH]2)C(=O)N1c1ccccc1` (configuration not stated), 54.4% (active).
Turning to `O=C(NCc1ccccn1)c1cc(-c2ccccc2Cl)on1`, the inhibition is 8.56% (inactive).
As for `CCOc1ccc(N=C2SC(C(=O)O)CC(=O)N2C)cc1` (configuration not stated), the figure is 16.1% (inactive); as for `Cc1ccc(NC(=S)NC(=O)/C=C/c2ccc(Cl)cc2)cc1`, 3.6% (inactive).
As for `CC(=O)NC1C(OCc2ccccc2)OC(COC(C)=O)C(OC(C)=O)C1OC(C)=O` (configuration not stated), the figure is 10.8% (inactive); as for `COc1cc(C(=O)Nn2c(O)c(C3=c4ccccc4=NC3=O)sc2=S)ccc1O`, 58.1% (active); as for `Cn1nc(C(C)(C)C)c([N+](=O)[O-])c1C(N)=O`, 5.22% (inactive).
The result for `CCc1ccc(NC(=O)N[C@H](C(=O)O)C(C)CC)cc1` (some centres not stated) reads 16.4% (inactive); that for `Cc1nc2ccccc2nc1N/N=C/c1ccc(O)cc1O`, -26.1% (inactive).
As to `CN(C)c1cc(-c2ccc(F)cc2)oc(=O)c1Cl`, the inhibition is 11.2% (inactive).
The result for `Oc1ccccc1N1CCN(C(=S)NCc2ccccc2)CC1` reads 16.6% (inactive); that for `O=C1Oc2ccccc2C(=O)/C1=C/c1ccccc1O`, 81.4% (active); that for `COc1ccc(CCNCC(O)Cn2ccc3ccccc32)cc1OC` (configuration not stated), 15.7% (inactive).
As for `Cc1cc(=O)[nH]c2nnnn12`, the figure is 0.51% (inactive).
As for `COc1ccccc1Cn1c(CO)nc2ccccc21`, the inhibition is 7.12% (inactive).
The result for `O=C(Nc1ccccc1C(F)(F)F)N1CCCC1c1cccnc1` (configuration not stated) reads -4.25% (inactive); that for `O=C(c1ccco1)N1CCN(CCOc2ccccc2)CC1`, 10.5% (inactive).
As for `Clc1ccc(C2=CSC3=Nc4cccc5cccc(c45)N23)cc1`, the figure is 61.8% (active); as for `COC(=O)c1cc(N2CCNCC2)nc2ccccc12`, -2.31% (inactive).
In the case of `COc1ccc(N2C(=O)CC(Sc3n[nH]c(-c4ccc(C)cc4)n3)C2=O)cc1` (configuration not stated), the inhibition is 36% (inactive).
As for `C/C=C\C=C\C(=O)N1CC2(CC(c3cccc(NC(=O)/C(C)=C\C)c3)=NO2)C[C@H]1C(N)=O` (some centres not stated), the inhibition is -3.38% (inactive).
As for `O=C(NCc1ccccn1)c1cc(Br)ccc1Cl`, the figure is 15.5% (inactive); as for `Cc1ccc(N2NC(=O)/C(=C/C=C/c3ccco3)C2=O)cc1C`, 6.33% (inactive); as for `CCN1C(=O)/C(=C2/Sc3ccccc3N2CCCS(=O)(=O)O)SC1=S`, 23% (inactive) and 61.3% (active).
The result for `COc1ccc(-c2csc(Nc3ccccn3)n2)cc1` reads 19.1% (inactive); that for `O=C(CSc1nnc(-c2ccco2)n1Cc1ccccc1)NC(=O)NCc1ccco1`, 31.8% (inactive); that for `N#CC1=C(N)Oc2c(sc3ccccc23)C1c1ccco1` (configuration not stated), 51.5% (active).
In the case of `CC(C)(C)NC(=O)Cn1cnc2cc([N+](=O)[O-])ccc2c1=O`, the inhibition was 27.1% (inactive).
As for `O=C(NCCCc1ccccc1)C1CCC(CNc2c(N3CCCCC3)c(=O)c2=O)CC1` (configuration not stated), the figure is -3.38% (inactive).
As for `CC1CCN(c2ccc([N+](=O)[O-])c(SCCO)c2)CC1`, the inhibition was -16% (inactive).
The result for `Cc1occc1C(=O)NNC(=S)NCC(C)C` reads -22.4% (inactive).
As for `COc1ccc(OC)c(C(c2nnnn2C(C)(C)C)N2CCc3ccccc3C2)c1` (configuration not stated), the figure is 23.3% (inactive).
The result for `O=[N+]([O-])c1c(NCCO)cc(Sc2nc3ccccc3s2)c2nonc12` reads 79.7% (active); that for `Cc1cc(N2CCN(c3ccc(F)cc3)CC2)n2ncnc2n1`, -1.64% (inactive).
In the case of `Cc1ccc(Cn2c(C)nc3c(c2=O)c2nc4ccccc4nc2n3Cc2ccco2)cc1`, the inhibition is 63.1% (active).
For `NNC(=O)c1oc2nc(-c3ccccc3)cc(-c3ccco3)c2c1N`, the inhibition was 72.9% (active).
With `Nn1c(SCc2ccccc2)nnc1C1CCCCC1`, the inhibition is 19.7% (inactive).
On to `N/C(=N\S(=O)(=O)c1ccc(Cl)cc1)N1CCOCC1`, for which the inhibition was -2.49% (inactive).
As to `O=S(=O)(c1ccc(F)cc1)N1CC=C(c2ccccc2)CC1`, the inhibition is -8.68% (inactive).
The result for `CCOc1ccc2[nH]c(=O)c(C(c3nnnn3CCOC)N3CCOCC3)cc2c1` (configuration not stated) reads -4.39% (inactive); that for `CC(=O)c1c(C)[nH]c(=S)c(C#N)c1-c1ccc(F)cc1`, -4.64% (inactive); that for `Cc1nnc(SC(C(=O)c2ccccc2)c2ccccc2)[nH]c1=O` (configuration not stated), -5.97% (inactive).
As for `CC(C)(C)c1cc(C(=O)NN)n(Cc2ccc(Cl)cc2Cl)n1`, the figure is -5.62% (inactive); as for `Cc1ccc2cc(/C=N/Nc3ccc(C(=O)O)cc3)c(Cl)nc2c1`, 32.8% (inactive).
The result for `O=C(COc1ccc([N+](=O)[O-])cc1)Nc1ccc(N2CCCC2)cc1` reads 52.2% (active).
As for `COC(=O)c1sc(=S)n(-c2ccccc2)c1N`, the inhibition is 16.2% (inactive).
With `Cc1cc(-c2nc(C)c(-c3nnc(SCC(=O)Nc4ccccc4)n3C)s2)no1`, the inhibition is 3.26% (inactive).
As for `Cc1ccc(-c2nc(C)sc2CC(=O)O)cc1`, the figure is 6.4% (inactive); as for `CC1=C(C)CC2C(=O)N(c3cccc4ccccc34)C(=O)C2C1` (configuration not stated), 53.5% (active); as for `CCCc1nc2oc3c(=O)[nH]cnc3c2c2c1COC(C)(C)C2`, -3.33% (inactive).
As for `Cc1ccc(OC(=O)c2c(C)nn(-c3ccccc3)c2C)cc1`, the figure is -10.1% (inactive); as for `CCOC(=O)Cn1c(N)c(C(=O)OC)sc1=S`, 5.93% (inactive).
As for `O=C1CCCC(O)=C1N=Nc1ccc2ncsc2c1`, the figure is 62.8% (active).
As for `O=c1c(-c2ccccc2)coc2cc(O)ccc12`, the inhibition was 3.79% (inactive).
The result for `Cc1ccc(CN(C)CC(=O)Nc2cccc([N+](=O)[O-])c2)o1` reads -9.25% (inactive).
The result for `COCCn1c(SCC(=O)Nc2cc(OC)ccc2OC)nc2c(c1=O)SC(C)C2` (configuration not stated) reads 1.76% (inactive).
In the case of `Cc1nc(-c2ccc(Cl)cc2)sc1C(=O)CBr`, the inhibition was 61% (active).
Consider `NC(=O)c1c(Nc2nc3c(F)cccc3s2)sc2c1CCCC2`, for which the inhibition is 94.4% (active).
As for `Cc1c(C)c(C)c2[nH]c(=S)[nH]c2c1C`, the figure is 2.53% (inactive).
On to `O=C(COc1ccccc1[N+](=O)[O-])NC1CC1`, for which the inhibition is -42.2% (inactive).
As for `c1ccc(CSc2nnc(-c3ccco3)n2Cc2ccccc2)cc1`, the figure is 53% (active); as for `CNc1nc(Nc2ccc(C)c(Cl)c2)nc(N)c1[N+](=O)[O-]`, 26.8% (inactive); as for `O=C(CSc1ccccc1)Nc1nnc(/C=C/c2ccccc2)s1`, 9.47% (inactive).
The result for `COC(=O)c1ccc(COc2ccc(/C=N/NC(=O)C(=O)Nc3ccc(OC)cc3)cc2OC)o1` reads -4.48% (inactive).
For `CCOC(=O)c1ccc(S(=O)(=O)N(CCO)Cc2cc3cc(OC)c(OC)cc3[nH]c2=O)cc1`, the inhibition was -2.09% (inactive).
Take `O=C(NCCc1c[nH]c2ccc(Cl)cc12)c1ccc([N+](=O)[O-])cc1`: the inhibition was 27.8% (inactive).
For the compound `C/C(Cc1ccccc1)=N\NC(=O)CNC(=O)c1ccccc1Cl`, the inhibition was -7.79% (inactive).

One may read the inhibition as the change of the read-out against control, counted positive when it falls.
